Experimental data taken from PubChem BioAssay AID904 (National Center for Advancing Translational Sciences (NCATS), 2007).
Screen size: about 55,000 compounds; about 530 (0.96%) were called active. Another 7% or so got no clear call; they are omitted. The full list was thinned out, with actives kept by preference. Unmarked numbers belong to inactive results. Calls follow the shape of the dose curve; as a rule, active = well fitted cell-killing curve with a large enough effect; inconclusive = small, poorly fitted or top-dose-only effect; inactive = no such curve, though single readings can be large or run the other way.

Assay: qHTS Screen for Compounds that Selectively Target Cancer Cells with p53 Mutations: Cytotoxicity of p53 Null Cells at the Nonpermissive Temperature; also: nearly all actives have a fitted effect of over 50% in size;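 as to activity, negative = cell killing: 0% = DMSO only and -100% = full killing by 100 µM tamoxifen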
Settings: H1299 p53-null (neo) cells, 39C, ATPlite viability, 24 h; series mostly up to 46.1 µM; activity, negative = cell killing: at the top concentration
Text: NIH Chemical Genomics Center [NCGC] NIH Molecular Libraries Screening Centers Network [MLSCN] MLSCN Grant: 1 X01 MH079844-01 Assay Submitter (PI): Dr. SUN, YI, University of Michigan NCGC Assay Overview: Synthetic Lethal Screen for Compounds to Kill Cancer Cells with p53 Mutation. Tumor suppressor gene p53 serves as a major cellular barrier against tumorigenesis. […] The goal of this screening is to identify small molecule probes that selectively kill cancer cells with mutations in p53. This screening was carried out using two lines of H1299 lung cancer cells. The H1299-p53 A138V line express a temperature sensitive p53 mutant (p53ts) in which the mutant p53 protein (A138V) is in the mutant confirmation when grown at 39C (the nonpermissive temperature) and in the wild type conformation when grown at 32C (the permissive temperature). A H1299-neo line (p53 null) grown at both 39C and 32C were used as counter-screens to filter out false positive associated with temperature shifting. The small molecular compounds that selectively target mutant p53-containing cancer cells were selected as candidate probes for further study. A cytotoxicity assay based on the measurement of ATP contents in cells was used in this screen. Concentration-responses of all the compounds in the library collection were determined in qHTS using the cell lines and temperature conditions as above.
NCGC Assay Protocol Summary: Both the H1299-p53A138V and H1299-neo cell lines were provided by Dr.Yi Sun, a PI at the University Michigan. The cells were maintained and cultured at 37C. The resuspended frozen cells were used to plate the cells in the 1536-well assay plates at a density of 600 cells per well in 5 ul medium. The assay plates with the cells were incubated at 37C for 16 to 30 hours before the experiments. The library compounds in DMSO solution were added to the cells in assay plates and incubated 24 hours at 39C (for mutant p53 conformation) or 32C (for normal p53 conformation as control). An ATP_lite assay kit (PerkinElmer) was used to determine the cell viability. Tomaxifen (100uM) was used as the positive control for cell killing. Data were normalized to the controls for basal activity (DMSO only) and 100% killing (100uM tamoxifen). AC50 values were determined from concentration-response data modeled with the standard Hill equation. P53 assay protocol: 1. Reagent; 5 uL H1299-p53A138V or H1299-neo cell cells/well 2. Time; overnight; 37C incubation 3. Compounds; 23 nL; 5.9 nM to 46 uM 4. Controls; 23 nL; Tamoxifen 100 uM 5. Time; 24 hr; 39C incubation 6. Reagent; 3 uL; ATP_Lite reagent 7. Time; 20 min; Room Temperature 8. Detection; Luminescence; Viewlux plate reader Keywords: p53, synthetic lethal, cancer, cell viability, cytotoxicity, H1299 cell line, luminescence, MLSMR, MLSCN, NIH Roadmap, qHTS, NCGC
Potency is read from the fitted curve at half-maximal effect.

SMILES	activity, negative = cell killing	Potency
Cc1ccc(CNC(=O)CCc2c(C)nc3c(c(C)nn3-c3ccccc3)c2C)cc1	-14.7%	
Cc1ccc(S(=O)(=O)NC2(C(F)(F)F)NC(=O)N(CCc3ccccc3)C2=O)cc1 (stereo unspecified)	0.252%	
O=C(Cn1c(=O)nc(-c2ccccc2)c2cc(Cl)ccc21)NCc1ccc(Cl)cc1	-21.4%	
COc1cc(Cl)c(C)cc1NC(=O)CCc1nc2cccnc2n1Cc1cccs1	22.6%	
Cc1ccc(Nc2c(-c3ccc(C)cc3)nc3cnccn23)cc1	44.7%	
Cc1nn2c(=O)cc(COC(=O)c3ccccc3NC(=O)COc3ccccc3C)nc2s1	-5.99%	
Cc1ccc(NC(=O)c2nc(S(=O)(=O)Cc3cccc(C)c3)ncc2Cl)cc1		22.4 µM (active)
CCc1ccccc1N1C(=O)CN(S(=O)(=O)CC)CC1(C)C(=O)NC1CCCCC1 (stereo unspecified)	2.03%	
Cc1ccc(-c2nnc(Nc3ccc(OCC(N)=O)cc3)c3ccccc23)cc1S(=O)(=O)NCC1CCCO1 (stereo unspecified)		12.6 µM (active)
O=S(=O)(NN=C1CCCCCCC1)c1ccc(Br)cc1	-8.87%	
Cc1cc[n+](-c2[nH]c(=O)sc2/C=N/NC(=O)c2ccccc2[O-])cc1C	21.4%	
O=C(NC1CCN(C(=S)NCc2ccco2)CC1)c1ccc(F)cc1	5.38%	
Cc1cc(C)cc(OC(C)C(=O)Nc2nc3c(s2)CCCC3)c1 (stereo unspecified)	7.6%	
COc1ccc(NC(=O)CN2C(=O)C(c3ccccc3)=NC23CCCCCC3)cc1OC	23.8%	
COc1cc(OC)c(C(=O)Nc2ccccc2-c2ccccc2)cc1OC	18.9% [at 1.84 µM]	
CCOC(=O)CSC1=Nc2ccccc2C2=NC(CCC(=O)NCc3ccc(F)cc3)C(=O)N12 (stereo unspecified)	-3.67%	
CCOc1ccc(S(=O)(=O)N/N=C(\C)c2ccc(Cl)c(Cl)c2Cl)cc1	13.3%	
COc1ccccc1Nc1cc(C(=O)NCCCN(C)C2CCCCC2)c2ccccc2n1		12.6 µM (active)
O=C(NC1CCCCC1)c1ccc(Cn2c(SCc3ccccc3)nc3cccnc32)cc1	-16.3%	
COc1ccc(S(=O)(=O)NCC(c2ccco2)N2CCOCC2)cc1 (stereo unspecified)	5.2%	
Cc1cc(C)c(NC(=O)c2oc3ccccc3c2COc2ccccc2)c(C)c1	16.4%	

SMILES	activity, negative = cell killing	Potency
CC(C)(C)NC(=O)CSc1nc(-c2ccc(F)cc2)cc(C(F)(F)F)n1	20.5%	
O=C(Cc1ccc(Cl)cc1)NCC(c1cccs1)S(=O)(=O)c1ccc(Cl)cc1 (stereo unspecified)	18.8%	
Cc1ccc(OCC(=O)OCc2cc(=O)n3nc(C4CC4)sc3n2)cc1	-8.09%	
CCOC(=O)c1cc2c(=O)n3ccccc3nc2n(CC2CCCO2)c1=NC(=O)c1ccc(C(C)(C)C)cc1 (stereo unspecified)	10.4%	
Cc1c(C(=O)NCCCc2ccccc2)cccc1[N+](=O)[O-]	-7.93% [at 1.84 µM]	
Cc1ccc(-c2nnc(Nc3cccc(Br)c3)c3ccccc23)cc1S(=O)(=O)NCC1CCCO1 (stereo unspecified)		inactive
C=Cc1ccc(Cn2c(C(=O)O)c(CNC3CCCC3)c3ccc(C)cc32)cc1	-17.8%	
Cc1ccccc1-c1nc2scc(CCNC(=O)C(=O)Nc3ccc(F)cc3F)n2n1	-1.2%	
CCCCN1CC(c2nc3ccccc3n2CCCCOc2ccc(C)cc2C)CC1=O (stereo unspecified)	15.7%	
Cc1ccc(C)c(N2CCN(CCCNC(=O)Nc3ccc(Cl)cc3)CC2)c1		5.01 µM (active)
CC(=O)Nc1ccc(S(=O)(=O)N2CCN(c3ccc([N+](=O)[O-])c(NCCN4CCOCC4)c3)CC2)cc1	12.1%	
COc1ccc(CCN2C(=O)C3CC=C(C)CC3C2=O)cc1OC (stereo unspecified)	9.02%	
CCOc1ccc(NC(=O)c2cnn(-c3ccccc3)c2-n2cccc2)cc1	59.1%	
COc1cccc2c1cc1c(=O)n(CC(=O)N3CCN(c4cccc(Cl)c4)CC3)nc(C)n12	-8.53%	
CCC(C)NC(=O)Cn1c(=O)n(-c2ccc(Cl)cc2)c(=O)c2c3c(sc21)CCCC3 (stereo unspecified)	13.8%	
CCCC(=O)Nc1cc(C(=O)NCc2ccc(OC)cc2)ccc1S(=O)(=O)c1ccc(Cl)cc1	0.688%	
Cc1ccc(-c2nn3c(=O)cc(CN4CCN(S(=O)(=O)c5ccc(Cl)cc5)CC4)nc3s2)cc1	-26.2%	
COC(=O)c1ccccc1NC(=O)Cn1c(=O)n(-c2cccc(C(F)(F)F)c2)c(=O)c2c(C)c(C)sc21	-6.26%	
CSc1nc(Nc2ccc(F)cc2)cc(-c2ccccc2)n1		15.8 µM (active)
Cc1c(NC(=O)C(C)(C)C)cccc1-c1nc2ccccc2s1		15.8 µM (active)
COc1ccc2cc(-c3nc(Cl)c4c5c(sc4n3)CC(C)CC5)c(=O)oc2c1 (stereo unspecified)	-14.6%	

SMILES	activity, negative = cell killing	Potency
N#Cc1c(-c2ccc(F)cc2)cc(C2CC2)nc1SCC(=O)c1cccs1	-5.05% [at 1.84 µM]	
CCCCOc1ccc(CN2C(=O)C(=O)c3cc(Br)cc(C)c32)cc1OC		11.2 µM (active)
COC(=O)c1nc2ccccc2s1	6.87%	
CCN1C(=O)c2ccccc2Sc2ccc(NC(=O)Cc3ccc(OC)cc3)cc21	-3.19%	
Cc1ccccc1CNC(=O)C(=O)NCC(c1cccs1)S(=O)(=O)c1cccs1 (stereo unspecified)	35.3%	
CCOc1ccc(N(Cc2ccccc2)C(=O)c2nc(S(C)(=O)=O)ncc2Cl)cc1		10 µM (active)
COc1ccccc1NC(=O)c1cc(S(=O)(=O)NCCc2ccccc2)ccc1F	10.5%	
CCOc1ccc(NC(=O)c2ncoc2-c2ccco2)cc1		5.01 µM (active)
CCCCN(CCCNC(=O)c1cc(Nc2ccccc2OC)nc2ccccc12)c1ccccc1	-2.39%	
CCCn1c(SCC(=O)Nc2ccc(C)c(S(=O)(=O)N3CCOCC3)c2)n[nH]c1=O	11.9%	
CCc1nn(CCCC(=O)NCc2ccc(C)cc2)c(=O)c2cc3occc3n12	-21.6%	
COc1ccc(NC(=O)Cn2c(=O)n(CCC(C)C)c(=O)c3cccnc32)cc1Cl	-16.3%	
COc1ccc2oc(=O)c(-c3cn4c(n3)sc3cc(OC)ccc34)cc2c1	-0.0282%	
O=C(Cc1cccs1)Nc1nnc(SCc2ccc(F)cc2)s1	5.89%	
CCC(CC)c1nn2cc(-c3ccccc3)nc2s1		7.94 µM (active)
COc1ccc(CCNC(=O)/C(C#N)=C2\N=C(NC(=O)c3cccs3)c3ccccc32)cc1	-0.547%	
Cc1cc(C)cc(C(=O)N2CCN=C2SCc2ccc([N+](=O)[O-])cc2)c1	-7.93%	
Cc1ccc2[nH]cc(CCCN3C(=O)c4ccccc4C3=O)c2c1	-0.898% [at 1.84 µM]	
Fc1ccc(Nc2nc(SCc3ccccc3Cl)nc3ccccc23)cc1	-16.2%	
